This is an account of results in PubChem BioAssay (Tox21).

Where “and” joins values, the source holds several entries; their conditions need not be identical. Equal entries are not always repeated. Results filed as inconclusive are left out. Some structures have more than one record in an assay (separate samples or runs), and their calls can disagree. Calls of active or inactive are those of the source. Unless noted, calls follow the shape of the dose curve; as a rule, active = well fitted curve in the direction sought with a large enough effect in the repeat runs; inconclusive = weak or mixed curves; inactive = no such curve, though single readings can be large; an effect the other way counts as inactive or inconclusive.

Test [1] is described as follows: qHTS assay to identify small molecule antagonists of the estrogen related receptor (ERR) signaling pathway from Tox21 library - cell viability counter screen (AID 1224834). Also: nearly all actives have a fitted effect of over 30% in size. Also: potency is read from the fitted curve at half-maximal effect. An outline of the steps: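 ERR reporter cells, 2,000 per well, rested 6 h, then exposed to compound in DMSO for 17.5 hours at 37 C. Viability read as fluorescence after 30 min with CellTiter-Fluor.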

In test [2] the target is Luciferin 4-monooxygenase (Photinus pyralis) (UniProt P08659). Nature of the test: qHTS assay to identify small molecule inhibitors of firefly luciferase (AID 1224835). Also: nearly all actives have a fitted effect of over 25% in size. Also: potency is read from the fitted curve at half-maximal effect. An outline of the steps: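 Quantitative HTS format; KM concentrations of both substrates. Purified P. pyralis FLuc activity quantified from luminescence images.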
(In general: Quantitative high-throughput screening tests each substance at several concentrations.)

A short description of test [3]: qHTS assay to identify small molecule agonists of the constitutive androstane receptor (CAR) signaling pathway - cell viability counter screen (AID 1224836). Also: nearly all actives have a fitted effect of over 45% in size. An outline of the steps:
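Viability read-out: CellTiter-Fluor fluorescence after 23 h compound exposure at 37 C/5% CO2 in double-stable HepG2-CYP2B6-hCAR cells, with PK11195 present at 0.75 uM final; compounds tested in 15-point titration.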

Test [4] deals with Nuclear receptor subfamily 1 group I member 3 (Homo sapiens) (UniProt Q14994). Nature of the test: qHTS assay to identify small molecule antagonists of the constitutive androstane receptor (CAR) signaling pathway (AID 1224838). Also: nearly all actives have a fitted effect of over 40% in size. Also: potency is read from the fitted curve at half-maximal effect. An outline of the steps:
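HepG2 cells stably carrying hCAR and a CYP2B6-2.2kb luciferase reporter, seeded 4 hrs before compound (15 concentrations). Stimulated with 50 nM CITCO for 24 hr at 37 C. ONE-Glo luminescence read after 30 min at room temperature.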

For test [5] the target is unchanged. Nature of the test: qHTS assay to identify small molecule agonists of the constitutive androstane receptor (CAR) signaling pathway (AID 1224839). Also: nearly all actives have a fitted effect of over 15% in size. Also: potency is read from the fitted curve at half-maximal effect. Put shortly: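 Luminescence read-out (ONE-Glo, 30 min, room temperature) from double-stable HepG2-CYP2B6-hCAR cells exposed 24 h to 15-point compound series in presence of 0.75 uM PK11195 final.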
The nature of test [6]: qHTS assay to identify small molecule antagonists of the estrogen related receptor signaling pathway with the pleiotropic PPARgamma coactivator (PGC) from Tox21 10K library - cell viability counter screen (AID 1224840; active = well fitted cell-killing curve with a large enough effect in the repeat runs, not every such curve was filed as active; also: nearly all actives have a fitted effect of over 40% in size; also: potency is read from the fitted curve at half-maximal effect). An outline of the steps: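 PGC/ERR cells (2,000/well) plated 6 h, then compound-treated for 17.5 h at 37 C. Viability measured by CellTiter-Fluor fluorescence after 30 min at 37 C, multiplexed with the pathway assay.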

Test [7] concerns the target Thyrotropin receptor (Homo sapiens) (UniProt P16473). Nature of the test: qHTS assay to identify small molecule agonists of the thyroid stimulating hormone receptor (TSHR) signaling pathway (AID 1224843; calls by dose curve; also: nearly all actives have a fitted effect of over 45% in size; also: potency is read from the fitted curve at half-maximal effect). Put shortly:
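Cell line HEK293 with TSHR; density 800/well. Exposure 30 min RT. Readout HTRF cAMP (cAMP-d2/anti-cAMP-cryptate), 1 h RT before reading.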

Test [8] in a line: qHTS assay to identify small molecule agonists of the hypoxia (HIF-1) signaling pathway - cell viability counter screen (AID 1224844; calls by dose curve; also: nearly all actives have a fitted effect of over 50% in size; also: potency is read from the fitted curve at half-maximal effect). Put shortly: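 HRE-bla ME-180 cells, 2,000/well in 0.5% dialyzed FBS medium, treated 17 h at 37C with compounds. Viability read in the same wells as the bla reporter, by CellTiter-Glo luminescence after 30 min at room temperature.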
Test [9] can be described thus: qHTS assay to identify small molecule agonists of H2AX - cell viability counter screen (AID 1224847; calls by dose curve; also: nearly all actives have a fitted effect of over 30% in size; also: potency is read from the fitted curve at half-maximal effect; as to activity change, negative = cytotoxicity: top concentration of the series differs between compounds). An outline of the steps:
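CHO-K1 wt, 1000 cells/well, o/n 37C; cpds 15 conc, 3 h 37C, 0.76% DMSO; CellTiter-Glo, 30 min RT, luminescence.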

A short description of test [10]: qHTS RealTime-Glo MT Cell Viability Assay in HepG2 cells - 24 hour (AID 1224867). Also: nearly all actives have a fitted effect of over 50% in size. Also: potency is read from the fitted curve at half-maximal effect. Put shortly: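 Cell number in HepG2 cultures estimated from NanoLuc luminescence generated by metabolic reduction of a prosubstrate by living cells. The homogeneous, nonlytic format allowed repeated reads at 0, 8, 16, 24, 32 and 40 h of compound exposure.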
The nature of test [11]: qHTS RealTime-Glo MT Cell Viability Assay in HEK293 cells - 32 hour (AID 1224868). Also: nearly all actives have a fitted effect of over 50% in size. Also: potency is read from the fitted curve at half-maximal effect. As to activity change, negative = cytotoxic: top concentration of the series differs between compounds. Put shortly:
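Homogeneous bioluminescent viability format in HEK293 cells (600 cells/well). Following 5 h at 37 C/5% CO2, 23 nL compound was pintooled; the signal was measured repeatedly during 40 h incubation.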

Test [12] can be described thus: A CellTox Green Cytotoxicity Assay to monitor cytotoxicity in HEK293 cells - 0 hour (AID 1224869). Also: nearly all actives have a fitted effect of over 50% in size. Put shortly: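 HEK293 cells, 600/well, were preincubated 5 hours and then exposed to compounds at 37 C for up to 40 hours. A cell-impermeant cyanine dye staining dead-cell DNA was read by fluorescence at 0, 8, 16, 24, 32 and 40 h time points.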
Test [13] is described as follows: qHTS RealTime-Glo MT Cell Viability Assay in HepG2 cells - 40 hour (AID 1224870). Also: nearly all actives have a fitted effect of over 50% in size. Also: potency is read from the fitted curve at half-maximal effect. An outline of the steps:
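HepG2 cells mixed with RealTime-Glo MT reagents (NanoLuc plus cell-permeant prosubstrate) were seeded at 600 cells/well, incubated 5 h at 37 C/5% CO2, then pinned with compounds in DMSO; nonlytic luminescence tracked viability during 40 h treatment.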

Test [14] can be described thus: qHTS assay to identify small molecule antagonists of the constitutive androstane receptor (CAR) signaling pathway - cell viability counter screen (AID 1224837). Also: nearly all actives have a fitted effect of over 45% in size. Also: potency is read from the fitted curve at half-maximal effect. An outline of the steps: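 HepG2 cells stably carrying hCAR and CYP2B6-2.2kb reporter, stimulated with 50 nM CITCO and compounds at 15 concentrations for 23 h at 37 C. Viability measured by CellTiter-Fluor fluorescence.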

The nature of test [15]: qHTS assay to identify small molecule agonists of H2AX (AID 1224845; active = well fitted activation curve with a large enough effect in the signal ratio in the repeat runs, not every such curve was filed as active; the % refers to the signal ratio; also: potency is read from the fitted curve at half-maximal effect). Put shortly:
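Wild-type CHO-K1 cells plated overnight, then exposed 3 hr at 37C to compounds at 15 concentrations (0.76% DMSO). Lysed, then HTRF anti-pH2AX(S139)-cryptate/anti-H2AX-d2 detection after 24 hr at room temperature; emissions 665 and 620 nm.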

Test [16] is described as follows: qHTS assay to identify small molecule agonists of the hypoxia (HIF-1) signaling pathway (AID 1224846; active = well fitted activation curve with a large enough effect in the signal ratio in the repeat runs, not every such curve was filed as active; the % refers to the signal ratio). An outline of the steps: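 HRE-bla ME-180 beta-lactamase reporter cells in medium with 0.5% dialyzed FBS, pre-incubated 5 h then exposed to compounds 17 h at 37C, 5% CO2; reporter induction read with CCF4-AM FRET substrate.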
Test [17] can be described thus: qHTS assay to identify small molecule antagonists of the estrogen related receptor signaling pathway with the pleiotropic PPARgamma coactivator (PGC) from Tox21 10K library (AID 1224841; call rule not given here; also: potency is read from the fitted curve at half-maximal effect). Put shortly:
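PGC/ERR cell line, 2,000 cells/well, pre-incubated 6 hours at 37 C, then exposed to compounds for 18 hours at 37 C; luciferase read with One-Glo luminescence after 30 min at room temperature.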

The nature of test [18]: qHTS assay to identify small molecule agonists of the estrogen related receptor signaling pathway with the pleiotropic PPARgamma coactivator (PGC) from Tox21 10K library (AID 1224842). Also: nearly all actives have a fitted effect of over 15% in size. Also: potency is read from the fitted curve at half-maximal effect. An outline of the steps: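 PGC/ERR reporter cells (NTP line) were seeded 2,000 per well, rested 6 h at 37 C/5% CO2, then pin-dosed with compounds in DMSO for 18 h at 37 C; luciferase read by One-Glo luminescence after 30 min at room temperature.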

A short description of test [19]: qHTS assay to identify small molecule antagonists of the estrogen related receptor (ERR) signaling pathway from Tox21 library (AID 1224848). Also: nearly all actives have a fitted effect of over 50% in size. Also: potency is read from the fitted curve at half-maximal effect. An outline of the steps:
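Screening used an ERR reporter line supplied by NTP, exposed for 18 h at 37 C to library compounds delivered in DMSO. Signal was luciferase luminescence developed with ONE-Glo at room temperature for 30 min.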

The nature of test [20]: qHTS assay to identify small molecule agonists of the estrogen related receptor (ERR) signaling pathway from Tox21 library (AID 1224849; calls by dose curve; also: nearly all actives have a fitted effect of over 15% in size). As to conditions: ERR reporter cell line, ONE-Glo luciferase, 18 h. An outline of the steps:
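ERR reporter cells (NTP line) pre-incubated 6 hours at 37 C, then exposed to compounds for 18 hours at 37 C. ONE-Glo luciferase luminescence was read after 30 minutes at room temperature.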
% is scaled to controls: 0 for no effect and ±100 for the full control effect.

Sequence of Luciferin 4-monooxygenase (Photinus pyralis) (P08659 whole entry, looked up): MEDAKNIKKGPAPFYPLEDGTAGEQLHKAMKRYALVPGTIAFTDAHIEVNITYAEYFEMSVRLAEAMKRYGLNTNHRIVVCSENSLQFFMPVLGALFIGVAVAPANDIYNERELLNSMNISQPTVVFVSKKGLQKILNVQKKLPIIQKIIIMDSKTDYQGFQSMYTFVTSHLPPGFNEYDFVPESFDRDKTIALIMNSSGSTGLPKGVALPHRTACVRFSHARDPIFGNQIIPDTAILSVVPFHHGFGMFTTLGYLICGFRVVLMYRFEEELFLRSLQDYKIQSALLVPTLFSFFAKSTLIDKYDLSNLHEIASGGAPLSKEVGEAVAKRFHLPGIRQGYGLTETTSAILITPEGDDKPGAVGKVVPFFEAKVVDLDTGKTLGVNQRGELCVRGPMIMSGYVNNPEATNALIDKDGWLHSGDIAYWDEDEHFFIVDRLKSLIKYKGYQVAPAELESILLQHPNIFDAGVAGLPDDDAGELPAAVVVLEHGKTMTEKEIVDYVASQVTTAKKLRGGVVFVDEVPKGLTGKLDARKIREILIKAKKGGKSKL
Sequence of Thyrotropin receptor (Homo sapiens) (P16473 whole entry, looked up): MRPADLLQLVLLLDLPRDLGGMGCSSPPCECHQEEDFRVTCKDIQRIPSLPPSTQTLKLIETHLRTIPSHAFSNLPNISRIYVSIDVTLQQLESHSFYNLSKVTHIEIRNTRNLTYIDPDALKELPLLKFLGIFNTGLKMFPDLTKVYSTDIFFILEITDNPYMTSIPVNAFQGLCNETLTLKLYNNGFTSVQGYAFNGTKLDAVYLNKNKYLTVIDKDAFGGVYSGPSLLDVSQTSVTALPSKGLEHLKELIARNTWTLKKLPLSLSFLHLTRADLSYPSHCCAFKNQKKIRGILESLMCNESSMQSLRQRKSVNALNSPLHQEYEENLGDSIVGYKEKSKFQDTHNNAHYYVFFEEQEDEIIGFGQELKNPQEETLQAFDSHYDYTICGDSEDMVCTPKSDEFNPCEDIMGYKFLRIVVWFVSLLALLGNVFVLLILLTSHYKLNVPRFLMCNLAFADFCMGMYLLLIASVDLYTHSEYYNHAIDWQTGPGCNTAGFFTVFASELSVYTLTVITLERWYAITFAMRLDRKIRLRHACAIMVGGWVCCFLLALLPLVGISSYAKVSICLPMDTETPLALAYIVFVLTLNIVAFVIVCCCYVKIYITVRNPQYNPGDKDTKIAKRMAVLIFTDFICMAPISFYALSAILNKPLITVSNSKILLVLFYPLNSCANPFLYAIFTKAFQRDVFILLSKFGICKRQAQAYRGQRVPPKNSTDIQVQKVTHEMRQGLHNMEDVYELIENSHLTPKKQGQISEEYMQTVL
Sequence of Nuclear receptor subfamily 1 group I member 3 (Homo sapiens) (Q14994 whole entry, looked up): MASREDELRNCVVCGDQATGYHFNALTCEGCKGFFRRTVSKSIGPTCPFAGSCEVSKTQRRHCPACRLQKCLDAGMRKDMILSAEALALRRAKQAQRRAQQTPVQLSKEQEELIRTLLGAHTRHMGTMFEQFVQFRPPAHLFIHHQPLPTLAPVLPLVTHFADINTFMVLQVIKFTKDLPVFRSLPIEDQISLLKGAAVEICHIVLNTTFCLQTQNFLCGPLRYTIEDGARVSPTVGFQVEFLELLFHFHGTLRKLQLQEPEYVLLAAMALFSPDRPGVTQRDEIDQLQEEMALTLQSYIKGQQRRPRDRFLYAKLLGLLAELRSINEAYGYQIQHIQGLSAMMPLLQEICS

In the case of `O=C1c2ccccc2C(=O)N1SC1CCCCC1`, the Potency in test [1] was 68.6 µM (active); in [2], 25.2 µM (active) and 17.8 µM (active); in [4], 68.5 µM (active); in test [8] it was 54.9 µM (active); in [9] it was 89.7 µM (active) and 89.8 µM (active); in test [10] it was 38.9 µM (active). In addition, the Potency in test [11] was 24.5 µM (active) and 38.9 µM (active); in [13], “inactive and 43.6 µM (active)”. The Potency entry in [3], in test [5], in [6], in test [7] and in [12] was “inactive” throughout.
Regarding `C=CCn1c(=O)n(CC=C)c(=O)n(CC=C)c1=O`, the Potency entry in [1], in [2], in test [3], in test [14], in test [6] and in test [7] was “inactive” in each case. For the same compound, the Potency result in [8], in test [15], in test [16], in [9], in [10] and in test [11] was “inactive” in each case. Also, the Potency result in [13] was “inactive”.
As to `CCCCC/C=C\C/C=C\CCCCCCCC(=O)O`, the Potency result in test [1], in test [3], in test [14], in [6], in test [7] and in test [15] was “inactive” throughout. In addition, the Potency result in test [9], in [10], in [11] and in [12] was “inactive” in each case. Moreover, the Potency in test [2] was 78.3 µM (active) and inactive.
On to `O=C(O)O`, for which the viability change, negative = cytotoxic was -2.55% [at 8.39 µM] (inactive) in [1], 1.44% [at 8.39 µM] (inactive) in test [3] and -0.122% [at 8.39 µM] (inactive) in [6]. The activity change, negative = cytotoxicity was -19.8% [at 8.39 µM] (inactive) in test [14], -9.67% [at 14 µM] (inactive) in test [9] and 3.08% [at 6.97 µM] (inactive) in [10]. Besides, the activity, negative = inhibition is 259% [at 8.39 µM] (inactive) in test [17] and 10.7% [at 8.39 µM] (inactive) in test [19]. Also, the Potency was 264 nM (active) in test [18] and 4.88 µM (active) in test [15]. Moreover, the activation in [7] was 2.41% [at 8.39 µM] (inactive). The activity change, positive = activation in test [20] (at 8.39 µM (top of the series)) was 5.47% (inactive). Also, the results for the activity change, negative = cytotoxic in [11] and in test [13] were 0.187% [at 6.97 µM] (inactive) and 19% [at 6.97 µM] (inactive), respectively.
Take `Cc1c2ccccc2c(C)c2c1ccc1ccccc12`: the Potency is 27 µM (active) and 54.5 µM (active) in test [1]; 19.8 µM (active) and 31.7 µM (active) in [2]; 54.5 µM (active) in test [14]; 5.39 µM (active) and 9.69 µM (active) in test [5]; 53.9 µM (active) and 27.3 µM (active) in test [6]; 34.4 µM (active) in test [17]. Also, the Potency in test [18] is 24.1 µM (active) and inactive; in test [7], 27 µM (active) and 24.3 µM (active); in test [19], 30.3 µM (active) and 61.1 µM (active); in test [11] it was 43.2 µM (active) and 24.5 µM (active). The Potency result in [4], in test [8], in test [15], in test [9], in test [10] and in test [12] was “inactive” in each case. Further, the activity change, positive = activation in test [20] (at 92.4 µM (top of the series)) is -83.3% (inactive) and -76.1% (inactive).
Regarding `CN1CCN(Cc2cc(-c3ccc4[nH]c(=O)oc4c3)co2)[C@@H](c2ccc(F)cc2)C1`, the Potency in test [1] is 23.4 µM (active); in test [7] it was 13.2 µM (active); in [11] it was 21.1 µM (active). Further, the Potency result in test [2], in [4], in test [5], in test [15], in [16] and in test [12] was “inactive” in each case.
Take `CNc1ccc([N+](=O)[O-])cc1`: the Potency in test [1] was 43.4 µM (active); in [2] it was 40 µM (active); in [14], 48.7 µM (active); in test [6] it was 48.7 µM (active). In addition, the Potency entry in test [4], in test [5], in test [17], in test [18], in [7] and in test [15] was “inactive” throughout. For the same compound, the Potency result in [16], in test [19], in test [10], in [11] and in test [12] was “inactive” each time. Moreover, the activity change, positive = activation in [20] (at 92.4 µM (top of the series)) was 0.163% (inactive).
